# Measured values reported in the supplement of paper PMC9135407.
# “And” between values parts separate entries of the source, which are not always exact repeats. Equal entries are not always repeated. Structures can show the parent of a compound that is named as a salt. Among all 5,800 compounds or so, about 620 (11%) showed activity. This is one part of a sample in which actives are shown more often than they occur. A number with no mark means an inactive call.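 The calls were made as follows: active = score above a cut-off or among the top three wells of a plate; in these data no inactive exceeds 0.85.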
# Test system: primary human hepatic stellate cells (donor 1)
# Test: scaled lipid accumulation score (0 = DMSO-like, 1 = nortriptyline-like); higher = stronger HSC inactivation (lipid re-accumulation), active = hit call of the paper
# Details: 48 h
# Description: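 Primary lipid accumulation screen in primary human hepatic stellate cell myofibroblasts (donor 1, passage 8) in 384-well plates. 100 nL of library compound was pin-transferred into 30 µL medium in duplicate, and cells were treated for 48 h. The 'Scaled' score combines distance from plate baseline, toxicity and reproducibility penalties, and is normalised to nortriptyline (positive) and DMSO (negative) controls on each plate. A hit is defined as scaled >0.85 or among the top 3 wells per plate.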
# [1] = library stock concentration: 10 mM
# [2] = library stock concentration: 80 uM
# [3] = library stock concentration: 400 uM
# [4] = library stock concentration: 2 mM
# [5] = library stock concentration: 3.33 mM
# [6] = library stock concentration: 1 mM
compound,measurement,setting,value
CC1(C(=O)O)NCCc2cc(O)c(O)cc21 (stereo not given) [Salsolinol-1-carboxylic acid],scaled lipid accumulation score,[1],0.05
NC/C=C/C(=O)O [(E)-4-amino-2-butenoic acid],scaled lipid accumulation score,[1],≤ 0
CCn1cc(-c2ccnc3[nH]c(-c4cccc(CN(C)C)c4)cc23)c(-c2ccc(NC(=O)N(C)C)cc2)n1 [listing 1 of 2 here],scaled lipid accumulation score,[2],≤ 0
same,scaled lipid accumulation score,[3],≤ 0
same,scaled lipid accumulation score,[4],0.222
CN(C)C(=O)Nc1cccc(-c2ccc(N(C)C)cc2)c1 [Atglistatin],scaled lipid accumulation score,[5],0.012
same,scaled lipid accumulation score,[1],0.076
CCn1cc(-c2ccnc3[nH]c(-c4cccc(CN(C)C)c4)cc23)c(-c2ccc(NC(=O)N(C)C)cc2)n1 [listing 2 of 2 here],scaled lipid accumulation score,[1],0.863 (active)
NCCNCCNCCN [Trientine hydrochloride],scaled lipid accumulation score,library stock concentration: 9.1 mM,≤ 0
CC(=O)Oc1ccc2c(c1)CC[C@@H]1[C@@H]2CC[C@]2(C)[C@@H](OC(C)=O)CC[C@@H]12 [Estradiol diacetate],scaled lipid accumulation score,[1],≤ 0
N#C[C@@H]1C[C@@H]2C[C@@H]2N1C(=O)[C@@H](N)C12CC3CC(CC(O)(C3)C1)C2 [Saxagliptin],scaled lipid accumulation score,[5],≤ 0
same,scaled lipid accumulation score,[1],≤ 0
N#C[C@@H]1C[C@@H]2C[C@@H]2N1C(=O)[C@@H](N)C12CC3CC(CC(O)(C3)C1)C2,scaled lipid accumulation score,[1],≤ 0
O=C(O)CCC/C=C\C[C@H]1C(=O)C[C@@H](O)[C@@H]1/C=C/[C@@H](O)Cc1ccccc1 [16-phenyl tetranor Prostaglandin E2],scaled lipid accumulation score,[6],≤ 0
CCCCn1c(=O)c2[nH]c(C34CC5CC(CC3C5)C4)nc2n(CCCO)c1=O,scaled lipid accumulation score,[1],≤ -0.001
CN1CCN2c3ccccc3Cc3ccccc3C2C1.Cl (stereo not given) [Mianserin hydrochloride],scaled lipid accumulation score,[1],0.869 (active)
CN1CCN2c3ncccc3Cc3ccccc3C2C1 (stereo not given) [Mirtazepine],scaled lipid accumulation score,[1],0.053
CN1CCN2c3ncccc3Cc3ccccc3C2C1 (stereo not given),scaled lipid accumulation score,[1],0.409
CN1CCN2c3ccccc3Cc3ccccc3C2C1 (stereo not given) [Mianserine hydrochloride],scaled lipid accumulation score,,0.681
CN1CCN2c3ccccc3Cc3ccccc3C2C1 (stereo not given) [Mianserin hydrochloride],scaled lipid accumulation score,library stock concentration: 6.6 mM,0.236
same,scaled lipid accumulation score,[1],0.398
CN1CCN2c3ncccc3Cc3ccccc3C2C1 (stereo not given) [mirtazapine],scaled lipid accumulation score,[1],0.317
CN1CCN2c3ccccc3Cc3ccccc3C2C1 (stereo not given) [Mianserin HCl],scaled lipid accumulation score,[5],0.172
same,scaled lipid accumulation score,[1],0.188
CN1CCN2c3ncccc3Cc3ccccc3C2C1 (stereo not given) [Mirtazapine],scaled lipid accumulation score,[5],≤ 0
same,scaled lipid accumulation score,[1],0.104
CN1CCN2c3ccccc3Cc3ccccc3C2C1 (stereo not given) [Mianserin hcl],scaled lipid accumulation score,library stock concentration: 7.6 mM,0.348
"Cc1c(C)c2c(c(C)c1O)CC[C@@](C)(CCC[C@H](C)CCC[C@H](C)CCCC(C)C)O2 (racemic) [Tocopherol (R,S)]",scaled lipid accumulation score,,≤ 0
CN1CCN(c2c(F)cc3c(=O)c(C(=O)O)cn(CCF)c3c2F)CC1 [Fleroxacin],scaled lipid accumulation score,library stock concentration: 5.4 mM,≤ 0
CCCCCC(=O)/C=C/C=C\C/C=C\C/C=C\CCCC(=O)O [15-Ketoicosatetraenoic acid],scaled lipid accumulation score,library stock concentration: 100 uM,≤ -0.021
CC(=O)Nc1ncc([N+](=O)[O-])s1,scaled lipid accumulation score,[1],≤ 0
CC(=O)Nc1ncc([N+](=O)[O-])s1 [Nithiamide],scaled lipid accumulation score,[5],≤ 0
same,scaled lipid accumulation score,[1],≤ -0.001
COc1ccc(CNC(=O)Nc2ncc([N+](=O)[O-])s2)cc1 [listing 1 of 2 here],scaled lipid accumulation score,[5],0.006
COc1ccc(CNC(=O)Nc2ncc([N+](=O)[O-])s2)cc1 [listing 2 of 2 here],scaled lipid accumulation score,[1],0.864 (active)
COc1ccc(CNC(=O)Nc2ncc([N+](=O)[O-])s2)cc1 [GSK-3b Inhibitor VIII],scaled lipid accumulation score,[5],≤ 0
O=C(c1ccccc1)c1ccc(N2CCOCC2)cc1O [DNA-PK Inhibitor V],scaled lipid accumulation score,[5],≤ 0
"CCCCC(C)(C)[C@H](O)/C=C/[C@H]1C(=O)C[C@H](O)[C@@H]1C/C=C\CCCC(=O)O [16,16-dimethyl Prostaglandin D2]",scaled lipid accumulation score,[6],≤ 0
O=C1NC(=O)[C@@H](c2cn3c4c(cccc24)CCC3)[C@@H]1c1c[nH]c2ccccc12 [Tivantinib],scaled lipid accumulation score,[2],≤ -0.009
same,scaled lipid accumulation score,[3],0.071
same,scaled lipid accumulation score,[4],≤ -0.009
same,scaled lipid accumulation score,[1],0.169
"CCCCCC(=O)CC[C@H]1C(=O)C[C@H](O)[C@@H]1C/C=C\CCCC(=O)O [13,14-dihydro-15-keto Prostaglandin D2]",scaled lipid accumulation score,[6],≤ 0
C=CC(=O)Nc1cccc(Nc2nc(Nc3ccc(N4CCN(C(C)=O)CC4)cc3OC)ncc2C(F)(F)F)c1,scaled lipid accumulation score,[5],≤ -0.009
same,scaled lipid accumulation score,[1],0.063
COc1cc(N2CCN(C)CC2)ccc1Nc1nccc(-c2cn(C)c3cnccc23)n1,scaled lipid accumulation score,[5],≤ -0.009
same,scaled lipid accumulation score,[1],0.446
C=CC(=O)Nc1cccc(Nc2nc(Nc3ccc(NC4CN(CCF)C4)cc3OC)ncc2C(F)(F)F)c1,scaled lipid accumulation score,[5],≤ -0.009
same,scaled lipid accumulation score,[1],0.811
C=CC(=O)Nc1cc(Nc2nccc(-c3cn(C)c4ccccc34)n2)c(OC)cc1N(C)CCN(C)C [listing 1 of 3 here],scaled lipid accumulation score,[4],1.01 (active)
C=CC(=O)Nc1cc(Nc2nccc(-c3cn(C)c4ccccc34)n2)c(OC)cc1N(C)CCN(C)C [listing 2 of 3 here],scaled lipid accumulation score,[1],≤ 0
C=CC(=O)Nc1cc(Nc2nccc(-c3cn(C)c4ccccc34)n2)c(OC)cc1N(C)CCN(C)C [listing 3 of 3 here],scaled lipid accumulation score,[5],0.983 (active)
"CCN1CCCC1CNC(=O)c1cc(S(N)(=O)=O)ccc1OC (single isomer, unassigned; (-)) [(-)-Sulpiride]",scaled lipid accumulation score,[1],≤ 0
O=C1CCc2c(ccc3ccccc23)O1 [Splitomicin],scaled lipid accumulation score,[1],≤ -0.006
CCCCC[C@@H](O)/C=C/[C@@H]1[C@H](C/C=C\CCCC(=O)O)[C@@H](O)C[C@H]1O [8-iso-15(R)-Prostaglandin F2.alpha.],scaled lipid accumulation score,[6],≤ 0
CCCCC[C@H](O)/C=C/[C@@H]1[C@@H](C/C=C\CCCC(=O)NC(CO)CO)[C@@H](O)C[C@H]1O [Prostaglandin F2.alpha. serinol amide],scaled lipid accumulation score,[6],≤ 0
Nc1ncnc2c1c(I)cn2[C@@H]1O[C@H](CO)[C@@H](O)[C@H]1O [5-Iodotubercidin],scaled lipid accumulation score,[5],≤ 0
CCCCC[C@H](O)/C=C/[C@H]1C=CC(=O)[C@@H]1C/C=C\CCCC(=O)O [Prostaglandin A2],scaled lipid accumulation score,[6],≤ 0 and ≤ -0.021
CC(=O)O.N=C(N)N/N=C/c1c(Cl)cccc1Cl [Guanabenz acetate],scaled lipid accumulation score,[1],0.999 (active)
N=C(N)N/N=C/c1c(Cl)cccc1Cl [Guanabenz acetate],scaled lipid accumulation score,,0.45
same,scaled lipid accumulation score,library stock concentration: 6.9 mM,0.304
same,scaled lipid accumulation score,library stock concentration: 8.7 mM,0.227
same,scaled lipid accumulation score,[1],0.426 and 0.365
N=C(N)N/N=C/c1c(Cl)cccc1Cl [Guanabenz Acetate],scaled lipid accumulation score,[5],≤ 0
same,scaled lipid accumulation score,[1],0.578
N=C(N)NC(=O)Cc1c(Cl)cccc1Cl [Guanfacine hydrochloride],scaled lipid accumulation score,,≤ 0
same,scaled lipid accumulation score,[1],0.148 and 0.048
N=C(N)NC(=O)Cc1c(Cl)cccc1Cl [Guanfacine HCl],scaled lipid accumulation score,library stock concentration: 7.1 mM,≤ -0.006
"CCCCCC#CCC#CCC#CCC#CCCCC(=O)O [5,8,11,14-Eicosatetraynoic acid]",scaled lipid accumulation score,[6],≤ -0.021
CCCCCCCCCCCCCCCC(=O)N[C@H]1CCOC1=O [N-hexadecanoyl-L-Homoserine lactone],scaled lipid accumulation score,[6],≤ 0
C(=C/CCN(C)C)(/c1c2cccc1)\c3c(cccc3)C=C2.Cl [Cyclobenzaprine hydrochloride],scaled lipid accumulation score,[1],0.991 (active)
CN(C)CCC=C1c2ccccc2C=Cc2ccccc21.Cl [Cyclobenzaprine HCl],scaled lipid accumulation score,[5],0.507 (active)
CN(C)CCC=C1c2ccccc2C=Cc2ccccc21 [Cyclobenzaprine HCl],scaled lipid accumulation score,[1],0.745
CN(C)CCC=C1c2ccccc2C=Cc2ccccc21 [Cyclobenzaprine hydrochloride],scaled lipid accumulation score,library stock concentration: 6.4 mM,0.579
same,scaled lipid accumulation score,[1],0.568
C(/c1c2cccc1)(=C/CCN(C)C)\c3c(cccc3)C=C2.Cl [Cyclobenzaprine hydrochloride],scaled lipid accumulation score,,0.86 (active)
CC(C(=O)O)c1ccc(CC2CCCC2=O)cc1 (stereo not given),scaled lipid accumulation score,[1],≤ 0
CC(C(=O)O)c1ccc(CC2CCCC2=O)cc1 (stereo not given) [loxoprofen],scaled lipid accumulation score,[1],0.127
C=C1CC[C@H](O)C/C1=C/C=C1\CCC[C@]2(C)[C@@H]([C@H](C)CCCC(C)(C)O)CC[C@@H]12 [Calcifediol],scaled lipid accumulation score,[5],≤ 0
same,scaled lipid accumulation score,library stock concentration: 5 mM,0.042
same,scaled lipid accumulation score,[1],≤ 0
Nc1nc2c(ncn2[C@@H]2O[C@H](CO)[C@@H](O)[C@@H]2O)c(=O)[nH]1 [Ara-G hydrate],scaled lipid accumulation score,[1],≤ 0
Oc1ccc(OC2CCCCO2)cc1 (stereo not given) [Deoxyarbutin],scaled lipid accumulation score,[5],≤ 0
same,scaled lipid accumulation score,[1],≤ -0.001
CC(=O)N(CC(O)CO)c1c(I)c(C(=O)NCCO)c(I)c(C(=O)NCC(O)CO)c1I (stereo not given),scaled lipid accumulation score,[1],≤ 0
O=C(OC[C@@H]1O[C@H]1c1ccccc1)Oc1ccc([N+](=O)[O-])cc1,scaled lipid accumulation score,[6],≤ 0
CCCCC[C@H](O)/C=C/[C@@H]1[C@@H](CC(=O)CCCCC(=O)O)[C@@H](O)C[C@H]1O [6-keto Prostaglandin F1.alpha.],scaled lipid accumulation score,[6],≤ 0
CCCCC[C@H](O)/C=C/[C@@H]1[C@@H](CC(=O)CCCCC(=O)O)[C@@H](O)C[C@H]1O [6-Keto-prostaglandin F1a],scaled lipid accumulation score,[6],≤ -0.021
COc1c/c(=C2\C=c3ccccc3=N2)[nH]/c1=C\c1[nH]c(C)cc1C [Obatoclax Mesylate (GX15-070)],scaled lipid accumulation score,[5],0.602
same,scaled lipid accumulation score,[1],0.617
